# Experimental data published in PubChem BioAssay AID2711 (National Center for Advancing Translational Sciences (NCATS), 2010).
# The other results are listed elsewhere or left out. Entries that show only a call come without a potency. Inconclusive results are not listed. Calls of active or inactive are those of the source. Calls come from the whole dose curve; as a rule, active = well fitted inhibition curve with a large enough effect; inconclusive = small, poorly fitted or top-dose-only effect; inactive = no such curve, though single readings can be large or run the other way.
# Test: Counterscreen for RECQ1 Inhibitors: ADP Fluorescence Polarization Displacement Assay; note: nearly all actives have a fitted effect of over 45% in size
# Details: series mostly up to 228 µM
# Description: In order to gain further insight into the mode of action of the RECQ1 screening hits, we have profiled them in a set of miniaturized fluorescence polarization assays designed to report on compounds which competitively displace either co-substrate (ATP or DNA). The appropriate fluorescently-labeled probe was used: BODIPY Texas Red-labeled ADP was expected to be competed off by ATP-competitive inhibitors, while single-TAMRA labeled forked-duplex or short single-stranded DNA molecules served as probes for DNA-competitive compounds.
# Three uL of reaction buffer (25 mM Tris-HCl (pH 8.0), 5 mM NaCl, 2 mM MgCl2, 1mM DTT, 0.01% Tween- 20, and 2.5 ug/ml poly(dI-dC), containing 300 nM RECQ1 and 500 nM BODIPY Texas Red-ADP (Invitrogen) were dispensed into a 1536-well Greiner black assay plate via solenoid-valve based nanoliter dispensers; 500 nM BODIPY Texas Red-ADP without RECQ1 protein served as a fully-displaced control. Compounds (23 nl each in columns 5-48) were transferred via a Kalypsys pintool equipped with a 1536-pin array. The plates were incubated for 15 min at room temperature and were then transferred into a ViewLux high-throughput CCD imager, where the endpoint fluorescence polarization was measured using 525 nm excitation and 598 nm emission protocol.
# Potency is the fitted concentration of half-maximal effect.
row,Structure (SMILES),Potency
1,O=C(N/N=C/c1sc(N2CCCCC2)nc1-c1cccs1)c1cccnc1,inactive
2,O=C(O)CCn1c(SCc2cc(=O)n3ccccc3n2)nc2ccsc2c1=O,inactive
3,c1ccc(CSc2nnc(-c3ccco3)c(-c3ccco3)n2)cc1,50.1 µM (active)
4,CC1Cc2ccccc2N1C(=O)CSc1nnc(-c2ccc(S(=O)(=O)N3CCCC3)cc2)n1C (configuration not stated),inactive
5,O=C(OCC1O[C@@H](OC(=O)c2cc(O)c(O)c(O)c2)[C@@H](OC(=O)c2cc(O)c(O)c(O)c2)[C@@H](OC(=O)c2cc(O)c(O)c(O)c2)[C@@H]1OC(=O)c1cc(O)c(O)c(O)c1)c1cc(O)c(O)c(O)c1 (some centres not stated),inactive
6,CC(C)C1N=C2c3ccccc3N=C(SCC(=O)c3ccc(O)c(O)c3)N2C1=O (configuration not stated),inactive
7,CC(=O)Nc1ccc(Nc2c3ccccc3nc3ccccc23)cc1,inactive
8,O=C(NC(Cc1c[nH]c2ccccc12)C(=O)O)/C(=C/c1ccco1)NC(=O)c1ccccc1 (configuration not stated),inactive
9,O=C(NCc1ccccc1)C1=C[C@@H](C2CCCCC2)C[C@@H](OCc2ccc(CO)cc2)O1,inactive
10,O=C(CCn1nnc2ccccc2c1=O)N[C@@H](Cc1c[nH]c2ccccc12)C(=O)O,inactive
11,O=C(NC(Cc1ccccc1)C(=O)N1CCCC1C(=O)O)c1ccccc1 (configuration not stated),inactive
12,COc1cc(C2C(C(=O)c3ccc(C)o3)=C(O)C(=O)N2CCc2ccccc2)ccc1O (configuration not stated),inactive
